# Screening data deposited in PubChem by National Center for Advancing Translational Sciences (NCATS).
# Cruzain inh noDet – inhibitors of Trypanosoma cruzi cruzain without detergent | Potency, µM, inactives show max response, negative = inhibition, usual class: inhibitors | 200,000 tested, 2.3% active | P25779 | purified cruzain, Z-FR-AMC fluorescence, no detergent | AID 1476;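 further: plate controls were enzyme without inhibitor for no effect and buffer without enzyme for full effect; nearly all actives have a fitted effect of over 40% in size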
# Target sequence (P25779 123-467 limits assumed): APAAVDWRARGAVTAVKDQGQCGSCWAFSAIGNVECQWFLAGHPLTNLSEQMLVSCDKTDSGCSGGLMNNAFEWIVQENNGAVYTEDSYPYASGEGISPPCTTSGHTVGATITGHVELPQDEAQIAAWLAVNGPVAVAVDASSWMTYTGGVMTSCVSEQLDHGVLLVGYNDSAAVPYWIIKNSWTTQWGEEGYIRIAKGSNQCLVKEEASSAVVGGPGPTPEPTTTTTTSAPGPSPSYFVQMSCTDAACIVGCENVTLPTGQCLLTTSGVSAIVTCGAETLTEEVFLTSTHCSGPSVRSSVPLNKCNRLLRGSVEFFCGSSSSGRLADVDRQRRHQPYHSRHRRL
#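 Detergent-free condition (0.00005% Triton X-100) in acetate buffer pH 5.5 with DTT. 1.5 nM enzyme and compound were pre-mixed 15 min, then 2 uM Z-FR-AMC substrate added; reaction progress from fluorescence change between first and third reads (60 s).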
# Cruzain Triton – blocks cruzain activity in presence of Triton detergent. purified cruzain, Z-FR-AMC fluorescence, 0.01% Triton. Potency, µM, for the others: max response, negative = inhibition, usual class: inhibitors. 200,000 tested, 0.43% active;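 further: plate controls were neutral wells for no effect and buffer without enzyme for full effect; nearly all actives have a fitted effect of over 40% in size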
#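 Compounds were screened in titration against cruzain (1.5 nM) with 0.01% Triton X-100 to counter colloidal aggregation. Activity was the AMC fluorescence increase over 60 s after adding 2 uM Z-FR-AMC at pH 5.5.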
# Papain inh – papain (Carica papaya) inhibition counter-screen. purified papain, Z-FR-AMC fluorescence cleavage. AID 2161. Potency, µM, inactives show max response, negative = inhibition, usual class: inhibitors. shares compounds with Cruzain Triton. 410 tested, 41% active;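 further: 0% = no-compound wells and -100% = no-enzyme wells; nearly all actives have a fitted effect of over 35% in size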
# Target sequence (P00784 whole entry, looked up): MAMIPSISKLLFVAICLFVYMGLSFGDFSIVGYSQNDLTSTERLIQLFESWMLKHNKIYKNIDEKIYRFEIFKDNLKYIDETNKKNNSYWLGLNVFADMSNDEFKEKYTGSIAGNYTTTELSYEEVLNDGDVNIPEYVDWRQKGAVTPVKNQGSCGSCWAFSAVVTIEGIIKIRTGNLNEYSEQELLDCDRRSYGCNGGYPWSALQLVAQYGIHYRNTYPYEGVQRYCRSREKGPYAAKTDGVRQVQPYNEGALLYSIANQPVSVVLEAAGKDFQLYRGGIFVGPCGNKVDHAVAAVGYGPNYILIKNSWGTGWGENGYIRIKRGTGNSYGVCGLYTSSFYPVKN
# The depositor's hits bear a star; ? = inconclusive; · = not tested or not shown. Compounds with a hit are over-represented: about 2.4% of the library has one in this group of screens. The call rests on the fitted dose curve; in most records, active means well fitted curve in the direction sought with a large enough effect; inconclusive means small, poorly fitted or top-dose-only effect, or another doubt; inactive means no such curve, though single readings can be large; an effect the other way counts as inactive or inconclusive. Potency means the concentration at half of the fitted maximal effect.
SMILES,Cruzain inh noDet,Cruzain Triton,Papain inh
CCn1c(SCc2nc3scc(-c4ccccc4)c3c(=O)[nH]2)nnc1-c1cccs1,-26%,-4%,·
O=C(Cc1ccc(Cl)cc1)NC1CC(=O)N(c2ccc3c(c2)OCCO3)C1 (stereo not given),6%,-2%,·
CCOc1ccccc1-n1nnnc1SCC(=O)Nc1cc2oc3ccccc3c2cc1OC,7.9µM*,4%,·
NCC1OC(OC2C(N)CC(N)[C@@H](O)[C@@H]2OC2O[C@H](CO)[C@@H](O[C@@H]3OC(CN)C(O)C(O)C3N)C2O)C(N)C(O)C1O (stereo not given in full),-12%,0%,·
O=C1N/C(=C/c2ccco2)C(=O)N1Cc1ccccc1F,1%,-7%,·
Cc1ccc(C(=O)N/C(=C/c2ccc(Cl)cc2)C(=O)Nc2cccc(C(=O)O)c2)cc1,?,-8%,·
Cc1ccc(S(=O)(=O)Cc2nc(-c3ccc(C(=O)NCc4ccccc4)cc3)oc2C)cc1,-2%,0%,·
CN(C)CN1C(=O)S/C(=C2/C(=O)N(CN(C)C)c3ccccc32)C1=O,0%,1%,·
O=[N+]([O-])c1ccc(S(=O)(=O)N2CCn3cccc3C2c2ccc(Br)cc2)cc1 (stereo not given),?,-3%,·
CCC(C)(C)C1CCc2c(sc(NC(=O)c3cccs3)c2C(N)=O)C1 (stereo not given),?,-2%,·
Cc1ccc(C)c(N2CCN(C(=O)c3cc4ccc5cccnc5c4[nH]3)CC2)c1,-26%,-7%,·
Cc1cc(=O)oc2c(N)c(O)ccc12,-16%,2%,·
O=c1cc(-c2ccccc2Cl)oc2c(NS(=O)(=O)c3cc(Cl)cc(Cl)c3O)ccc(O)c12,5%,25µM*,4.5µM*
O=S(=O)(c1ccc(Cl)cc1)c1nc(-c2ccccc2Br)oc1NCc1ccccc1,?,-7%,·
COc1ccc(Cl)cc1NC(=O)C(C)n1nnc2sc3c(c2c1=O)CCCC3 (stereo not given),0%,0%,·
CCOc1ccc(C(=O)Oc2c(Sc3ccccc3)c(C)nn2C(C)(C)C)cc1OCC,10%,-5%,·
Cc1cccc(C2=NN(c3ccccc3)[C@@H](C(=O)N3CCOC3=O)[C@@H]2c2ccc(F)cc2)c1,?,-7%,·
CCOC(=O)C1(N(CC)CC)Sc2cc(C)ccc2NC1=O (stereo not given),-1%,-8%,·
CCS(=O)(=O)n1nc(-c2ccc(C)cc2)nc1N,-1%,-2%,·
c1ccc(-c2ccc(N3CC4(CCNCC4)C3)cc2)cc1,?,1%,·
CCN1CCN(c2cc(C)c3cc(NC(=O)/C=C/c4cccc(Cl)c4)ccc3n2)CC1,-2%,-5%,·
Cc1nc(N2CCN(S(=O)(=O)c3ccc(F)cc3)CC2)c2c(C)c(C)sc2n1,-12%,-3%,·
CCCCNC(=O)Cn1c(SCc2cccc(F)c2)nc2ccncc21,·,·,-10%
O=C(CNC(=O)c1cccs1)OCC(=O)c1ccccc1,-5%,-9%,·
O=C(CNC(=O)C(c1ccccc1)c1ccccc1)OCC(=O)c1cccs1,13µM*,20µM*,·
SMILES,Cruzain inh noDet,Cruzain Triton,Papain inh
N#Cc1nc(Nc2cccc(F)c2)nc(NC2CCCC2)n1,·,·,0.32µM*
Cc1nn(C(=O)c2ccc(Br)cc2)c(C)c1S(=O)(=O)N1CCOCC1,-5%,0%,·
CCS(=O)(=O)NCCc1sc2nc(-c3ccc(OC)cc3)nn2c1C,0%,-2%,·
Cc1ccc(COc2ccc3oc(-c4ccccc4)c(C(=O)O)c3c2)cc1,20µM*,?,32µM*
N[C@@H](Cc1cccc([N+](=O)[O-])c1)C(=O)O,9%,-4%,·
O=C(CNC(=O)c1ccccc1)OC(C(=O)Nc1cc(C(F)(F)F)ccc1Cl)c1ccccc1 (stereo not given),10µM*,7.1µM*,-17%
CCOc1ccc(CN2C(=O)c3ccccc3Sc3ccc(C(=O)NC)cc32)cc1,?,-6%,·
NCC(=O)NC1(C(=O)O)CCCC1,1%,3%,·
CCn1c(COc2ccc3c(c2)CCCC3)nnc1SCC(=O)Nc1nccs1,7.9µM*,9%,·
COc1ccccc1-c1nc2c(c(SCc3cc(C)ccc3C)n1)Cc1c(CO)cnc(C)c1O2,?,-14%,·
CN(C)CCCNS(=O)(=O)c1ccc(N2CCC(c3ccc(Cl)cc3)=N2)cc1,?,32µM*,28µM*
CNc1oc(Cc2ccccc2)nc1S(=O)(=O)c1ccc(Cl)cc1,10µM*,10µM*,-12%
Cc1ccc([N+](=O)[O-])cc1-c1ccc(/C=N\n2nnnc2N)o1,0%,-10%,·
Cc1ccc(CSC2=Nc3ccccc3C3=NC(CCC(=O)NCCc4ccccc4)C(=O)N23)cc1 (stereo not given),25%,-4%,·
O=c1cc(NCc2ccccc2)nc2n1CCCS2,25µM*,-3%,·
N#Cc1c[nH]n2c(NC3CCCC3)c(-c3ccc(Cl)cc3)nc12,?,-8%,·
N#Cc1c(-c2ccccc2)cc(C2CC2)nc1SCC(=O)c1cccs1,?,1%,·
Cc1cc(C)cc(NC(=O)C2CCCN(S(=O)(=O)c3cccc4nsnc34)C2)c1 (stereo not given),-1%,-2%,·
COCCOC(=O)c1c(N)n(Cc2ccco2)c2nc3ccccc3nc12,0%,-5%,·
COc1ccc(-n2c(/C=C/c3cccc4ccccc34)nc3ccccc3c2=O)cc1Cl,?,-1%,·
O=[N+]([O-])c1ccc2ncccc2c1CCc1c([N+](=O)[O-])ccc2ncccc12,1%,2%,·
CCOC(=O)CNC(=O)O[C@@H]1C(=O)c2cc(Br)ccc2O[C@H]1c1cccc(OC)c1,-5%,0%,·
CO/N=C1\CN(c2nc3c(cc2F)c(=O)c(C(=O)O)cn3C2CC2)CC1CN (stereo not given),?,-5%,·
CCc1ccccc1NC(=O)CN1CCCN(Cc2cc(C)ccc2C)S1(=O)=O,29%,-6%,·
CC#C[C@]1(O)CC[C@H]2C3CCC4=CC(=O)CCC4=C3[C@@H](c3ccc(N(C)C)cc3)C[C@@]21C (stereo not given in full),?,-6%,·
SMILES,Cruzain inh noDet,Cruzain Triton,Papain inh
CCc1ccc2[nH]c(=O)c(CN(Cc3ccccc3)Cc3nnnn3Cc3ccccc3)cc2c1,·,·,-11%
CC1=Nc2cc(C(=O)NC3CCCC3)ccc2Sc2ccc(Br)cc21,?,-3%,·
CCCCNC(=O)CSc1nc2n[nH]c(C)c2c(=N)n1-c1ccccc1CC,6%,-2%,·
Cc1nc2cc(-c3ccccc3)nn2c(C)c1CCC(=O)N1CCN(c2ccccc2)CC1,?,3%,-30%
CCCCN(C)c1nnc(NC(=O)Nc2cccc(C(C)=O)c2)s1,-10%,-9%,·
CCOc1ccc(CN2C(=O)c3ccccc3Sc3ccc(C(=O)NCc4ccc5c(c4)OCO5)cc32)cc1,10µM*,-2%,1%
C=C(C)C(=O)OC1(C(F)(F)F)Oc2cc(C)ccc2NC1=O (stereo not given),7.9µM*,6.3µM*,28µM*
COc1cc(/C=N/NC(N)=S)ccc1OCC(=O)Nc1ccc(C)cc1,?,2.5µM*,·
O=c1[nH]c(=O)n(-c2ccccc2)c(O)c1/C=C1/C(c2ccccc2)=Nc2ccccc21,-12%,-5%,·
Cc1ccc2cc(CN(Cc3ccco3)Cc3nnnn3Cc3ccco3)c(=O)[nH]c2c1,·,·,-8%
CCC(=O)N1CCc2cc(S(=O)(=O)NC(C(=O)NCCc3ccc(OC)c(OC)c3)C(C)C)ccc21 (stereo not given),2%,-5%,·
CC(C)CC(=O)Nc1c(C(=O)N2CCN(c3ccccc3F)CC2)oc2ccccc12,?,-5%,·
CC(NC(=O)c1ccccc1)(C(=O)O)C(=O)O,8%,1%,·
COc1cccc(/C=C2\SC(=O)N(CCC(=O)NNC(=O)c3ccccc3Cl)C2=O)c1,?,-5%,·
O=P(O)(O)O[C@@H]1O[C@H](CO)[C@@H](O)[C@H](O)[C@@H]1O,-2%,1%,·
